{"source": "PubChem BioAssay (NCI)", "note": "About 79,000 compounds went through this panel and 15% of them were active in at least one assay; those are over-represented in the sample as a whole. Values without a mark were called inactive. Calls of active or inactive are those of the source. No stated cut-off is given here; in the data, active means growth inhibition above about 70%; inactive means the rest.", "data": [{"assay": "NCI Yeast Anticancer Drug Screen. Data for the cln2 rad14 strain (AID 165)", "conditions": "S. cerevisiae cln2 rad14 strain, at 50.0 µM, hits give high values", "summary_of_the_method": "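Readout is yeast growth inhibition versus vehicle-treated controls, using a strain with cln2 and rad14 alterations exposed to compound.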", "values": [{"compound": "Cc1cc(=O)n(NC(N)=O)c(C)c1C(=O)O", "growth inhibition": "-29.5%"}, {"compound": "COC(=O)C(Cl)=C1CC1", "growth inhibition": "18.6%"}, {"compound": "O=[N+]([O-])c1ccccc1S(=O)NCc1c(Cl)cccc1Cl", "note": "(centres undefined)", "growth inhibition": "22.5%"}, {"compound": "OC(CNCCc1ccccc1)COc1cccc2ccccc12", "note": "(centres undefined)", "growth inhibition": "98.5% (active)"}]}, {"assay": "NCI Yeast Anticancer Drug Screen. Data for the bub3 strain (AID 167)", "conditions": "S. cerevisiae bub3 mutant strain, at 50.0 µM, hits give high values", "summary_of_the_method": "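Mutant yeast screening strain plus compound; vehicle-treated cultures serve as the 0% inhibition reference.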", "values": [{"compound": "COc1cc(S(N)(=O)=O)c(OC)cc1N", "growth inhibition": "-5.6%"}, {"compound": "O=C1CCCNC(=O)CCCN1", "growth inhibition": "-14.3%"}, {"compound": "N#CCCn1[nH]c(=O)c(Cl)c(Cl)c1=O", "growth inhibition": "4.15%"}, {"compound": "c1csc(-c2nn3c(C45CC6CC(CC(C6)C4)C5)nnc3s2)c1", "growth inhibition": "2.3%"}, {"compound": "O=C(Nc1ccc(Cl)cc1)C(=O)C1=C(O)c2ccccc2OC1", "growth inhibition": "-4.95%"}, {"compound": "COc1cc2c(cc1OC)C(C(CO)CO)N(CC(O)CCl)CC2", "note": "(centres undefined)", "growth inhibition": "-13.9%"}, {"compound": "CCC(c1ccco1)C(C#N)C(=O)OC(C)(C)C", "note": "(centres undefined)", "growth inhibition": "-16.3%"}, {"compound": "CSc1nc2cc(S(=O)(=O)N3CCCCC3)ccc2s1", "growth inhibition": "-89.3%"}, {"compound": "CC(S)c1ccccc1", "note": "(centres undefined)", "growth inhibition": "25.7%"}, {"compound": "CN(C(=O)c1ccc(C(=N)N)cc1)c1ccccc1", "growth inhibition": "-0.05%"}, {"compound": "CC(=O)Nc1cc(OC(C)=O)nc2c1CCC2", "growth inhibition": "-1.05%"}, {"compound": "COC1/C=C/C(C)C(C(C)C(OC)C(C)CCC(=O)C(C)C(C/C=C/N(C)C=O)OC)OC(=O)/C=C/C=C(\\C)CC(OC)C(OC)C2=CC(=O)O[C@@H](C(C)C(OC)CC(OC)/C=C/C(C)C(O)C1)[C@H]2O", "note": "(some centres undefined)", "growth inhibition": "87.7% (active)"}, {"compound": "CC1COC(C)(C)O1", "note": "(centres undefined)", "growth inhibition": "8%"}, {"compound": "CCOC(=O)Sc1nccn1C", "growth inhibition": "-13.2%"}, {"compound": "CC1CC/C(=N\\O)CCCCC(=O)O1", "note": "(centres undefined)", "growth inhibition": "2.9%"}, {"compound": "CC(=O)OC[C@]1(C)CCCC2(C)C1CCC1C=C(C)[C@H]3CCC12C3", "note": "(some centres undefined)", "growth inhibition": "-3.1%"}, {"compound": "CCCC1OC1(CC)C(=O)OCC(CC)(COC(=O)C1(CC)OC1CCC)COC(=O)C1(CC)OC1CCC", "note": "(centres undefined)", "growth inhibition": "4.35%"}, {"compound": "Sc1ccccc1N=Cc1ccc(C=Nc2ccccc2S)cc1", "growth inhibition": "4.45%"}, {"compound": "CCN(c1ccc(Br)cc1)c1ccc(Br)cc1", "growth inhibition": "3.75%"}, {"compound": "N[C@H](C(=O)O)[C@H]1ON=C(Cl)[C@@H]1O", "growth inhibition": "11.3%"}, {"compound": "Nc1cc(Cl)ccc1S(=O)(=O)O", "growth inhibition": "-15.1%"}, {"compound": "CCOC(=O)NC(Nc1cccc(F)c1)(C(F)(F)F)C(F)(F)F", "growth inhibition": "-12.3%"}, {"compound": "COc1cc(C)ccc1C(=O)C[n+]1ccc2ccccc2c1", "growth inhibition": "-1.55%"}, {"compound": "CC1(C)C(=O)N(c2ccccc2)C1c1ccccc1", "note": "(centres undefined)", "growth inhibition": "12.1%"}, {"compound": "CC(=O)N(C(C)=O)C(CS)C(=O)O", "note": "(centres undefined)", "growth inhibition": "9.05%"}, {"compound": "Cc1cn(C(=O)NC23CC4CC(CC(C4)C2)C3)c(=O)[nH]c1=O", "growth inhibition": "10.9%"}, {"compound": "Clc1cccc(CC(Br)Br)c1", "growth inhibition": "-4.65%"}, {"compound": "C=CC(=O)OCc1ccc(OC)cc1", "growth inhibition": "5.95%"}, {"compound": "CC1OC(c2ccc(Cl)cc2)OC1C", "note": "(centres undefined)", "growth inhibition": "-5.7%"}, {"compound": "Cc1c(-c2ccccc2)[nH]n(C2=NCCN2)c1=O", "growth inhibition": "-15.5%"}, {"compound": "COc1ccc(CCN2C(=O)c3cccc4c(Br)ccc(c34)C2=O)cc1", "growth inhibition": "44.6%"}, {"compound": "CCOC(=O)c1ccc(NC(=S)NC(=O)c2cccs2)o1", "growth inhibition": "31.2%"}, {"compound": "Cc1cc(C)c(N)c(C)n1", "growth inhibition": "1.1%"}, {"compound": "COC(=O)C1=C(C(=O)OC)N(C(C)C)[C@H]2C(C(=O)OC)=C(C(=O)OC)N(C(C)C)[C@@H]12", "growth inhibition": "-34.8%"}, {"compound": "NNC(=O)CC(N)C(N)=O", "note": "(centres undefined)", "growth inhibition": "27.4%"}, {"compound": "CCOCNC(=O)Nc1ccccc1", "growth inhibition": "0.35%"}, {"compound": "Cc1cc(=O)n(NC(N)=O)c(C)c1C(=O)O", "growth inhibition": "-1.3%"}, {"compound": "COC(=O)C(Cl)=C1CC1", "growth inhibition": "6.25%"}, {"compound": "O=[N+]([O-])c1ccccc1S(=O)NCc1c(Cl)cccc1Cl", "note": "(centres undefined)", "growth inhibition": "5.2%"}, {"compound": "OC(CNCCc1ccccc1)COc1cccc2ccccc12", "note": "(centres undefined)", "growth inhibition": "88% (active)"}]}, {"assay": "NCI Yeast Anticancer Drug Screen. Data for the mlh1 rad18 strain (AID 175)", "conditions": "S. cerevisiae mlh1 rad18 strain growth inhibition; at 50.0 µM; hits give high values", "summary_of_the_method": "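Genetically defined yeast (DNA repair-deficient) exposed to compounds; growth inhibition determined relative to vehicle.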", "values": [{"compound": "COc1cc(S(N)(=O)=O)c(OC)cc1N", "growth inhibition": "-10.1%"}, {"compound": "O=C1CCCNC(=O)CCCN1", "growth inhibition": "-5.9%"}, {"compound": "N#CCCn1[nH]c(=O)c(Cl)c(Cl)c1=O", "growth inhibition": "-3.3%"}, {"compound": "c1csc(-c2nn3c(C45CC6CC(CC(C6)C4)C5)nnc3s2)c1", "growth inhibition": "-12.8%"}, {"compound": "O=C(Nc1ccc(Cl)cc1)C(=O)C1=C(O)c2ccccc2OC1", "growth inhibition": "9.15%"}, {"compound": "COc1cc2c(cc1OC)C(C(CO)CO)N(CC(O)CCl)CC2", "note": "(centres undefined)", "growth inhibition": "-30.8%"}, {"compound": "CCC(c1ccco1)C(C#N)C(=O)OC(C)(C)C", "note": "(centres undefined)", "growth inhibition": "-27.7%"}, {"compound": "CSc1nc2cc(S(=O)(=O)N3CCCCC3)ccc2s1", "growth inhibition": "-7%"}, {"compound": "CC(S)c1ccccc1", "note": "(centres undefined)", "growth inhibition": "14.4%"}, {"compound": "CN(C(=O)c1ccc(C(=N)N)cc1)c1ccccc1", "growth inhibition": "-8.95%"}, {"compound": "CC(=O)Nc1cc(OC(C)=O)nc2c1CCC2", "growth inhibition": "11.6%"}, {"compound": "COC1/C=C/C(C)C(C(C)C(OC)C(C)CCC(=O)C(C)C(C/C=C/N(C)C=O)OC)OC(=O)/C=C/C=C(\\C)CC(OC)C(OC)C2=CC(=O)O[C@@H](C(C)C(OC)CC(OC)/C=C/C(C)C(O)C1)[C@H]2O", "note": "(some centres undefined)", "growth inhibition": "91% (active)"}, {"compound": "CC1COC(C)(C)O1", "note": "(centres undefined)", "growth inhibition": "11.2%"}, {"compound": "CCOC(=O)Sc1nccn1C", "growth inhibition": "-0.45%"}, {"compound": "CC1CC/C(=N\\O)CCCCC(=O)O1", "note": "(centres undefined)", "growth inhibition": "0.85%"}, {"compound": "CC(=O)OC[C@]1(C)CCCC2(C)C1CCC1C=C(C)[C@H]3CCC12C3", "note": "(some centres undefined)", "growth inhibition": "11.3%"}, {"compound": "CCCC1OC1(CC)C(=O)OCC(CC)(COC(=O)C1(CC)OC1CCC)COC(=O)C1(CC)OC1CCC", "note": "(centres undefined)", "growth inhibition": "4%"}, {"compound": "Sc1ccccc1N=Cc1ccc(C=Nc2ccccc2S)cc1", "growth inhibition": "-3.75%"}, {"compound": "CCN(c1ccc(Br)cc1)c1ccc(Br)cc1", "growth inhibition": "7.55%"}, {"compound": "N[C@H](C(=O)O)[C@H]1ON=C(Cl)[C@@H]1O", "growth inhibition": "-2.15%"}, {"compound": "Nc1cc(Cl)ccc1S(=O)(=O)O", "growth inhibition": "-4.4%"}, {"compound": "CCOC(=O)NC(Nc1cccc(F)c1)(C(F)(F)F)C(F)(F)F", "growth inhibition": "4.9%"}, {"compound": "COc1cc(C)ccc1C(=O)C[n+]1ccc2ccccc2c1", "growth inhibition": "-2.5%"}, {"compound": "CC1(C)C(=O)N(c2ccccc2)C1c1ccccc1", "note": "(centres undefined)", "growth inhibition": "-5.7%"}, {"compound": "CC(=O)N(C(C)=O)C(CS)C(=O)O", "note": "(centres undefined)", "growth inhibition": "2.6%"}, {"compound": "Cc1cn(C(=O)NC23CC4CC(CC(C4)C2)C3)c(=O)[nH]c1=O", "growth inhibition": "82.2% (active)"}, {"compound": "Clc1cccc(CC(Br)Br)c1", "growth inhibition": "14.5%"}, {"compound": "C=CC(=O)OCc1ccc(OC)cc1", "growth inhibition": "29.5%"}, {"compound": "CC1OC(c2ccc(Cl)cc2)OC1C", "note": "(centres undefined)", "growth inhibition": "10.7%"}, {"compound": "Cc1c(-c2ccccc2)[nH]n(C2=NCCN2)c1=O", "growth inhibition": "-25%"}, {"compound": "COc1ccc(CCN2C(=O)c3cccc4c(Br)ccc(c34)C2=O)cc1", "growth inhibition": "35.9%"}, {"compound": "CCOC(=O)c1ccc(NC(=S)NC(=O)c2cccs2)o1", "growth inhibition": "63.4%"}, {"compound": "Cc1cc(C)c(N)c(C)n1", "growth inhibition": "11.9%"}, {"compound": "COC(=O)C1=C(C(=O)OC)N(C(C)C)[C@H]2C(C(=O)OC)=C(C(=O)OC)N(C(C)C)[C@@H]12", "growth inhibition": "13.3%"}, {"compound": "NNC(=O)CC(N)C(N)=O", "note": "(centres undefined)", "growth inhibition": "16.5%"}, {"compound": "CCOCNC(=O)Nc1ccccc1", "growth inhibition": "3.9%"}, {"compound": "Cc1cc(=O)n(NC(N)=O)c(C)c1C(=O)O", "growth inhibition": "-5.45%"}, {"compound": "COC(=O)C(Cl)=C1CC1", "growth inhibition": "-5.6%"}, {"compound": "O=[N+]([O-])c1ccccc1S(=O)NCc1c(Cl)cccc1Cl", "note": "(centres undefined)", "growth inhibition": "24.5%"}, {"compound": "OC(CNCCc1ccccc1)COc1cccc2ccccc12", "note": "(centres undefined)", "growth inhibition": "97.2% (active)"}]}]}
